# Measured values taken from PubChem BioAssay (NCATS).
# Inconclusive results are not listed. Entries that show only a call come without a potency. A number with no mark means an inactive call. Calls of active or inactive are those of the source. Calls follow the shape of the dose curve; as a rule, active = well fitted curve in the direction sought with a large enough effect; inconclusive = small, poorly fitted or top-dose-only effect, or another doubt; inactive = no such curve, though single readings can be large; an effect the other way counts as inactive or inconclusive.
# How the values were obtained:
# [1] = molecular target: Ubiquitin carboxyl-terminal hydrolase 1 (Homo sapiens) (UniProt O94782); test: Inhibitors of USP1/UAF1: Pilot qHTS (AID 504865);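 also: rhodamine fluorescence freed from ubiquitin-rhodamine substrate followed over time; top concentration of the series differs between compounds; nearly all actives have a fitted effect of over 35% in size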
# How it was run: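 In 50mM HEPES pH 7.8 containing 0.5mM EDTA, 1mM TCEP, 0.1 mg/ml BSA and 0.01% Tween-20, 1nM USP1/UAF1 is exposed to compound for 15 min, then Ub-Rho (150nM final) is added and fluorescence is read over time.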
# [2] = S16 Schwann cell PMP22 intronic element firefly luciferase assay (AID 624032); also: nearly all actives have a fitted effect of over 30% in size
# How it was run: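 Rat S16 Schwann cells stably carrying a PMP22 intronic element-driven Fluc reporter were seeded overnight, then exposed to compounds for 24 h at 37 °C. Luminescence was normalized to PTC124 (positive control) and DMSO (0% activity).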
# 3D7 = test: qHTS profiling for inhibitors of Plasmodium falciparum proliferation (AID 504749); also: nearly all actives have a fitted effect of over 60% in size; also: potency is read from the fitted curve at half-maximal effect; conditions: P. falciparum in erythrocytes, SYBR Green DNA, 72 h; series mostly up to 28.7 µM
# How it was run: (§1)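 P. falciparum-infected erythrocytes (0.3% parasitemia, 2.5% hematocrit final) were exposed to compounds for 72 h at 37 C in 5% CO2, then lysed with SYBR Green buffer overnight at room temperature; parasite DNA fluorescence was normalized to artemisinin and DMSO controls.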
# 7G8 = test: as above; conditions: P. falciparum in erythrocytes, SYBR Green DNA, 72 h; series mostly up to 28.7 µM
# How it was run: as §1
# AA1029 = test: as above; conditions: P. falciparum in erythrocytes, SYBR Green DNA, 72 h; series mostly up to 28.7 µM
# How it was run: as §1
# AS120 = test: as above; conditions: P. falciparum in erythrocytes, SYBR Green DNA, 72 h; series mostly up to 28.7 µM
# How it was run: as §1
# ATS189 = test: as above; conditions: P. falciparum in erythrocytes, SYBR Green DNA, 72 h; series mostly up to 28.7 µM
# How it was run: as §1
# ATS95 = test: as above; conditions: P. falciparum in erythrocytes, SYBR Green DNA, 72 h; series mostly up to 28.7 µM
# How it was run: as §1
# CP237 = test: as above; conditions: P. falciparum in erythrocytes, SYBR Green DNA, 72 h; series mostly up to 28.7 µM
# How it was run: as §1
# CP247 = test: as above; conditions: P. falciparum in erythrocytes, SYBR Green DNA, 72 h; series mostly up to 28.7 µM
# How it was run: as §1
# CP250 = test: as above; conditions: P. falciparum in erythrocytes, SYBR Green DNA, 72 h; series mostly up to 28.7 µM
# How it was run: as §1
# CP252 = test: as above; conditions: P. falciparum in erythrocytes, SYBR Green DNA, 72 h; series mostly up to 28.7 µM
# How it was run: as §1
# CP265 = test: as above; conditions: P. falciparum in erythrocytes, SYBR Green DNA, 72 h; series mostly up to 28.7 µM
# How it was run: as §1
# CP335 = test: as above; conditions: P. falciparum in erythrocytes, SYBR Green DNA, 72 h; series mostly up to 28.7 µM
# How it was run: as §1
# DIV30 = test: as above; conditions: P. falciparum in erythrocytes, SYBR Green DNA, 72 h; series mostly up to 28.7 µM
# How it was run: as §1
# PAD = test: as above; conditions: P. falciparum in erythrocytes, SYBR Green DNA, 72 h; series mostly up to 28.7 µM
# How it was run: as §1
# PC15 = test: as above; conditions: P. falciparum in erythrocytes, SYBR Green DNA, 72 h; series mostly up to 28.7 µM
# How it was run: as §1
# SC27B = test: as above; conditions: P. falciparum in erythrocytes, SYBR Green DNA, 72 h; series mostly up to 28.7 µM
# How it was run: as §1
# TAB109 = test: as above; conditions: P. falciparum in erythrocytes, SYBR Green DNA, 72 h; series mostly up to 28.7 µM
# How it was run: as §1
# TAB113 = test: as above; conditions: P. falciparum in erythrocytes, SYBR Green DNA, 72 h; series mostly up to 28.7 µM
# How it was run: as §1
# Ubiquitin carboxyl-terminal hydrolase 1 (Homo sapiens), sequence (O94782 whole entry, looked up): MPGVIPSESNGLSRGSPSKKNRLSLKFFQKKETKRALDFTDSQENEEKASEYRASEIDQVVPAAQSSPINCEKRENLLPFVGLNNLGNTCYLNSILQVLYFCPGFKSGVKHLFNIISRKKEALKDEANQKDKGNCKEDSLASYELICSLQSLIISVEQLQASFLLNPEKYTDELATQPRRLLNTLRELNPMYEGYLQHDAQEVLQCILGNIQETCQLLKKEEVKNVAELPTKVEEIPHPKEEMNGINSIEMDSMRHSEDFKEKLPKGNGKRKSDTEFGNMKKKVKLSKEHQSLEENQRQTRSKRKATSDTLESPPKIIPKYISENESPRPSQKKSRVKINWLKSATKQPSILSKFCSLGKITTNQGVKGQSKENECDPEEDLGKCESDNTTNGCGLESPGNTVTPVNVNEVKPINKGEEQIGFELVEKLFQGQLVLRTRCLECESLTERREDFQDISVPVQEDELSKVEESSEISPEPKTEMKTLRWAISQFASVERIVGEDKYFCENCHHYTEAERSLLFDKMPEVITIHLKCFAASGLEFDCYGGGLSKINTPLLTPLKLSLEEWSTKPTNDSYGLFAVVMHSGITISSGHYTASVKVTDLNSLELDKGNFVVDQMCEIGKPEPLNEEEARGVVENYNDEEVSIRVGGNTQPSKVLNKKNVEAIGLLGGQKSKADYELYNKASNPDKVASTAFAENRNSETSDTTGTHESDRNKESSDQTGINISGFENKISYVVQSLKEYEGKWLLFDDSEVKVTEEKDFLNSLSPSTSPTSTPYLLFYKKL
SMILES,Potency [1],Potency [2],Potency (3D7),Potency (7G8),Potency (AA1029),Potency (AS120),Potency (ATS189),Potency (ATS95),Potency (CP237),Potency (CP247),Potency (CP250),Potency (CP252),Potency (CP265),Potency (CP335),Potency (DIV30),Potency (PAD),Potency (PC15),Potency (SC27B),Potency (TAB109),Potency (TAB113)
CCC(C)C(N)C(=O)O (centres undefined),inactive,inactive,inactive,inactive,inactive,inactive,inactive,inactive,inactive,inactive,inactive,inactive,inactive,inactive,inactive,inactive,inactive,inactive,inactive,inactive
CC1OC(OC2C(O)CC(OC3C(O)CC(OC4CCC5(C)C(CCC6C5CCC5(C)C(C7=CC(=O)OC7)CCC65O)C4)OC3C)OC2C)CC(O)C1O (centres undefined),inactive,,,12.6 µM (active),inactive,inactive,inactive,,,inactive,inactive,inactive,inactive,,inactive,inactive,,inactive,inactive,inactive
CC1CN(c2c(F)c(N)c3c(=O)c(C(=O)O)cn(C4CC4)c3c2F)CC(C)N1 (centres undefined),inactive,inactive,inactive,,inactive,inactive,inactive,inactive,inactive,inactive,inactive,inactive,inactive,,inactive,inactive,inactive,inactive,inactive,inactive
CCOc1ccccc1O[C@@H](c1ccccc1)[C@@H]1CNCCO1,inactive,inactive,,5.01 µM (active),5.62 µM (active),11.2 µM (active),,,,,inactive,,,,6.75 µM (active),,,,,
C/C=C1/NN(CCCN2CCN(c3cccc(Cl)c3)CC2)C(=O)N1CCOc1ccccc1,,,inactive,,inactive,inactive,inactive,inactive,,inactive,inactive,inactive,inactive,,,inactive,inactive,inactive,inactive,inactive
CCC(=O)OC1C(N(C)C)CC(C)O[C@H]1O[C@H]1[C@H](C)[C@@H](O[C@H]2CC(OC)[C@@H](O)C(C)O2)[C@H](C)C(=O)O[C@@H](CC)[C@](C)(O)[C@@H](O)[C@H](C)C(=O)[C@@H](C)C[C@]1(C)O (some centres undefined),inactive,inactive,inactive,inactive,,inactive,inactive,inactive,inactive,,,,,,inactive,inactive,inactive,inactive,,inactive
C=CCN1CC(C(=O)N(CCCN(C)C)C(=O)NCC)CC2c3cccc4[nH]cc(c34)CC21 (centres undefined),inactive,,,10 µM (active),,,,,8.91 µM (active),,inactive,,inactive,,inactive,,,,,
C=C1N[C@]2(C(=O)COC(C)=O)[C@@H](C[C@H]3[C@@H]4CCC5=CC(=O)C=C[C@]5(C)[C@H]4[C@@H](O)C[C@@]32C)O1,inactive,inactive,,,,,,,inactive,inactive,,inactive,inactive,,,inactive,inactive,,inactive,
O=C(NC(CO)C(O)c1ccc([N+](=O)[O-])cc1)C(Cl)Cl (centres undefined),inactive,inactive,,,,,,inactive,,,,,,4.78 µM (active),inactive,inactive,inactive,inactive,,
